# Measurements reported in PubChem BioAssay (EPA / NIEHS).
# Activity calls are given as the source filed them. The calls were made as follows: active = hit-call score of the fitted dose curve at least 0.9, where 1 is the maximum; inactive = score below 0.9.
# Experiments:
# [1] = read-out: TIMP metallopeptidase inhibitor 1 (TIMP1), TIMP1 (gene 7076); test: BSK_hDFCGF_TIMP1: BioMAP Diversity Plus: hDFCGF Assay for TIMP metallopeptidase inhibitor 1 (TIMP1) Biomarker Activity (AID 2283062); conditions: primary human foreskin fibroblasts; actives raise or lower the signal
# Outline: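 Human foreskin fibroblast primary cultures dosed for 24 h; secreted/surface TIMP-1 quantified by ELISA. Bidirectional curve fitting against DMSO baseline; cytotoxicity tracked in parallel cultures by SRB total-protein staining.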
# [2] = read-out: Monokine induced gamma interferon (MIG), CXCL9 (gene 4283); test: BSK_hDFCGF_MIG: BioMAP Diversity Plus: hDFCGF Assay for Monokine induced gamma interferon (MIG) Biomarker Activity (AID 2283063); conditions: primary human foreskin fibroblasts; actives raise or lower the signal
# Outline: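 MIG/CXCL9 measured by ELISA 24 h after dosing primary human skin fibroblasts. Activity fitted in both directions against DMSO controls. Cytotoxicity was checked in parallel cultures by SRB staining read at 560 nm.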
# [3] = read-out: Matrix Metallopeptidase 1 (MMP1), MMP1 (gene 4312); test: BSK_hDFCGF_MMP1: BioMAP Diversity Plus: hDFCGF Assay for Matrix Metallopeptidase 1 (MMP1) Biomarker Activity (AID 2283064); conditions: primary human foreskin fibroblasts; actives raise or lower the signal
# Outline: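 ELISA read-out of MMP1 from human foreskin fibroblasts (primary skin cells), 24 h post-dose. Gain or loss of signal was fitted bidirectionally versus DMSO negative control; cytotoxicity was checked by SRB in parallel cultures.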
# [4] = read-out: Vascular cell adhesion molecule 1 (VCAM1), VCAM1 (gene 7412); test: BSK_hDFCGF_VCAM1: BioMAP Diversity Plus: hDFCGF Assay for Vascular cell adhesion molecule 1 (VCAM1) Biomarker Activity (AID 2283065); conditions: primary human foreskin fibroblasts; actives raise or lower the signal;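 as to AC50: VCAM-1 protein level quantified by ELISA after 24 h chemical exposure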
# Outline: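 Human foreskin fibroblast primary cells dosed with chemical, VCAM-1 measured by ELISA at 24 h. Bidirectional curve fitting relative to DMSO as negative control/baseline.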
# [5] = read-out: Plasminogen activator inhibitor-1 (PAI1), SERPINE1 (gene 5054); test: BSK_hDFCGF_PAI1: BioMAP Diversity Plus: hDFCGF Assay for Plasminogen activator inhibitor-1 (PAI1) Biomarker Activity (AID 2283066); conditions: primary human foreskin fibroblasts; actives raise or lower the signal
# Outline: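 PAI-1 levels in human dermal foreskin fibroblasts were quantified by ELISA 24 h after dosing, with gain or loss analysed against DMSO. Overt cytotoxicity was checked by sulforhodamine B total-protein staining in parallel cultures.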
# [6] = read-out: Intercellular Adhesion Molecule 1 (ICAM1), ICAM1 (gene 3383); test: BSK_KF3CT_ICAM1: BioMAP Diversity Plus: KF3CT Assay for Intercellular Adhesion Molecule 1 (ICAM1) Biomarker Activity (AID 2283067); conditions: primary human keratinocytes with fibroblasts; actives raise or lower the signal
# Outline: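 Human keratinocyte–foreskin fibroblast co-culture was treated for 24 h. Cell-surface ICAM-1 was quantified by ELISA, fitted bidirectionally relative to DMSO. Cytotoxicity was checked in parallel cultures by SRB total-protein staining.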
# [7] = read-out: Interferon-gamma inducible Protein 10 (IP10), CXCL10 (gene 3627); test: BSK_KF3CT_IP10: BioMAP Diversity Plus: KF3CT Assay for Interferon-gamma inducible Protein 10 (IP10) Biomarker Activity (AID 2283068); conditions: primary human keratinocytes with fibroblasts; actives raise or lower the signal
# Outline: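 ELISA read-out of IP-10 after 24 h chemical dosing of human skin primary co-culture (keratinocytes, foreskin fibroblasts). Gain or loss of signal relative to DMSO, bidirectional curve fit.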
# [8] = BSK_KF3CT_SRB: Viability Assessment in the BioMAP Diversity Plus: KF3CT Assay (AID 2283069); conditions: primary human keratinocytes with fibroblasts
# Outline: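 SRB read-out at 560 nm (0.1% stain, TCA-fixed cells) gauges overt cytotoxicity in a human skin keratinocyte–fibroblast co-culture 24 h post-dosing. Signal change was fitted bidirectionally relative to DMSO control.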
# [9] = read-out: Interleukin-1 alpha (IL1a), IL1A (gene 3552); test: BSK_KF3CT_IL1a: BioMAP Diversity Plus: KF3CT Assay for Interleukin-1 alpha (IL1a) Biomarker Activity (AID 2283070); conditions: primary human keratinocytes with fibroblasts; actives raise or lower the signal
# Outline: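 Primary skin co-culture (keratinocytes, foreskin fibroblasts), 24 h exposure; ELISA for IL-1a; bidirectional curve fit vs DMSO.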
# [10] = read-out: TIMP metallopeptidase inhibitor 2 (TIMP2), TIMP2 (gene 7077); test: BSK_KF3CT_TIMP2: BioMAP Diversity Plus: KF3CT Assay for TIMP metallopeptidase inhibitor 2 (TIMP2) Biomarker Activity (AID 2283071); conditions: primary human keratinocytes with fibroblasts; actives raise or lower the signal
# Outline: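 TIMP-2 measured by ELISA at 24 h in human keratinocyte/fibroblast primary co-cultures exposed to chemicals. Both increases and decreases were fitted against DMSO. Parallel cultures were stained with SRB for total protein as an overt-cytotoxicity check.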
# [11] = read-out: Transforming growth factor beta 1 (TGFb1), TGFB1 (gene 7040); test: BSK_KF3CT_TGFb1: BioMAP Diversity Plus: KF3CT Assay for Transforming growth factor beta 1 (TGFb1) Biomarker Activity (AID 2283072); conditions: primary human keratinocytes with fibroblasts; actives raise or lower the signal
# Outline: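 ELISA quantifies TGF-b1 at 24 h post-dose in a primary human skin co-culture of keratinocytes and fibroblasts, with gain or loss judged against DMSO. Parallel SRB total-protein staining flags overt cytotoxicity.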
# [12] = read-out: C-C motif chemokine 2 (Homo sapiens) (UniProt P13500); test: BSK_KF3CT_MCP1: BioMAP Diversity Plus: KF3CT Assay for Monocyte Chemoattractant Protein 1 (MCP1/CCL2) Biomarker Activity (AID 2283073); conditions: primary human keratinocytes with fibroblasts; actives raise or lower the signal
# Outline: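 Human keratinocyte–foreskin fibroblast co-culture; MCP-1 measured by ELISA 24 h after dosing. Bidirectional fit vs DMSO; cytotoxicity tracked by SRB total protein in parallel cultures.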
# [13] = read-out: Matrix Metallopeptidase 9 (MMP9), MMP9 (gene 4318); test: BSK_KF3CT_MMP9: BioMAP Diversity Plus: KF3CT Assay for Matrix Metallopeptidase 9 (MMP9) Biomarker Activity (AID 2283074); conditions: primary human keratinocytes with fibroblasts; actives raise or lower the signal;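 as to AC50: MMP9 protein level quantified by ELISA in the co-culture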
# Outline: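 ELISA read-out of MMP-9 at 24 h post-dosing in a co-culture of human skin keratinocytes and foreskin fibroblasts. Gain or loss of signal was fitted in both directions against DMSO.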
# [14] = read-out: urokinase plasminogen activator (uPA), PLAU (gene 5328); test: BSK_KF3CT_uPA: BioMAP Diversity Plus: KF3CT Assay for urokinase plasminogen activator (uPA) Biomarker Activity (AID 2283075); conditions: primary human keratinocytes with fibroblasts; actives raise or lower the signal
# Outline: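 Skin co-culture (keratinocytes + foreskin fibroblasts), human primary; 24 h post-dose; uPA by ELISA; gain/loss fit vs DMSO baseline.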
# [15] = read-out: CD40, CD40 (gene 958); test: BSK_LPS_CD40: BioMAP Diversity Plus: LPS Assay for CD40 Biomarker Activity (AID 2283076); conditions: primary human HUVEC with PBMC; actives raise or lower the signal
# Outline: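 HUVEC plus PBMC co-culture stimulated with LPS; CD40 quantified by ELISA 24 h after compound dosing. Fitting was bidirectional relative to DMSO. SRB staining of parallel cultures flagged overt cytotoxicity.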
# [16] = read-out: E-selectin (Homo sapiens) (UniProt P16581); test: BSK_LPS_Eselectin: BioMAP Diversity Plus: LPS Assay for Eselectin Biomarker Activity (AID 2283077); conditions: primary human HUVEC with PBMC; actives raise or lower the signal
# Outline: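 Human umbilical vein endothelial cells co-cultured with PBMC under LPS stimulation; cell-surface E-selectin measured by ELISA 24 h after dosing. Change in either direction versus DMSO, with SRB total-protein staining in parallel cultures for cytotoxicity.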
# [17] = read-out: Interleukin-8 (IL8), CXCL8 (gene 3576); test: BSK_LPS_IL8: BioMAP Diversity Plus: LPS Assay for Interleukin-8 (IL8) Biomarker Activity (AID 2283078); conditions: primary human HUVEC with PBMC; actives raise or lower the signal
# Outline: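 Human umbilical vein endothelial cells co-cultured with PBMC, LPS-stimulated, exposed to compound for 24 h. IL-8 quantified by ELISA; fitted in both directions against DMSO, with SRB total-protein staining of parallel cultures for cytotoxicity.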
# [18] = BSK_LPS_SRB: Viability Assessment in the BioMAP Diversity Plus: LPS Assay (AID 2283079); conditions: primary human HUVEC with PBMC;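 also: total protein by sulforhodamine B absorbance as a cytotoxicity measure; measured one day after compound addition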
# Outline: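 Co-culture of human umbilical vein endothelial cells and PBMC, read 24 h after dosing. Total protein by 0.1% SRB staining after 10% TCA fixation, absorbance at 560 nm; bidirectional fit against DMSO.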
# [19] = read-out: Interleukin-1 alpha (IL1a), IL1A (gene 3552); test: BSK_LPS_IL1a: BioMAP Diversity Plus: LPS Assay for Interleukin-1 alpha (IL1a) Biomarker Activity (AID 2283080); conditions: primary human HUVEC with PBMC; actives raise or lower the signal
# Outline: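 Human umbilical vein endothelial cells co-cultured with PBMC and stimulated with LPS; IL-1a measured by ELISA 24 h after dosing. Bidirectional fitting against DMSO; cytotoxicity checked by SRB staining in parallel cultures.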
# [20] = read-out: Monocyte Chemoattractant Protein-1 (MCP1), CCL2 (gene 6347); test: BSK_LPS_MCP1: BioMAP Diversity Plus: LPS Assay for Monocyte Chemoattractant Protein-1 (MCP1) Biomarker Activity (AID 2283081); conditions: primary human HUVEC with PBMC; actives raise or lower the signal;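 as to AC50: secreted MCP-1 protein quantified by ELISA in culture supernatant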
# Outline: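 Human umbilical vein endothelial cells co-cultured with PBMC, LPS-stimulated; secreted MCP-1 measured by ELISA 24 h after compound addition. Bidirectional curve fitting against DMSO baseline; SRB total-protein staining in parallel cultures for cytotoxicity.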
# E-selectin (Homo sapiens), sequence (P16581 whole entry, looked up): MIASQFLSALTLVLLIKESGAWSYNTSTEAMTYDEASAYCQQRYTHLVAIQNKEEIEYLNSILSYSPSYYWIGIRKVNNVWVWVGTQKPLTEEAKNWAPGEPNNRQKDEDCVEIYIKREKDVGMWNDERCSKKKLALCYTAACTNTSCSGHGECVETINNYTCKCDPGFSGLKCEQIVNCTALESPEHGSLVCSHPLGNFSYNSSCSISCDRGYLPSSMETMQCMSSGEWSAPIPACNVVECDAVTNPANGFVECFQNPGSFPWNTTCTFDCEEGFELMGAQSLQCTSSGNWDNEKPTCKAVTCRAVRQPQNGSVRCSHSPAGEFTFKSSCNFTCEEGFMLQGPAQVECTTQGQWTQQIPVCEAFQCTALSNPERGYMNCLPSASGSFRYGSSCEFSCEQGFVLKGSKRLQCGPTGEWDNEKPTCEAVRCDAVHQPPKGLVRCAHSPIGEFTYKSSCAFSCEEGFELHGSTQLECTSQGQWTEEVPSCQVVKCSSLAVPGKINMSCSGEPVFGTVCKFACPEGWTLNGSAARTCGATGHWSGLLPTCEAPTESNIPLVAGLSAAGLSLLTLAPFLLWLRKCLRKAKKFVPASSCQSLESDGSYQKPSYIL
compound,measurement,setting,value
Cc1nc(C)nc(N2C[C@@H](C)N(c3ccnc([C@@H](C)O)n3)[C@@H](C)C2)n1,outcome,[1],inactive
same,outcome,[2],inactive
same,outcome,[3],inactive
same,outcome,[4],inactive
same,outcome,[5],inactive
same,outcome,[6],inactive
same,outcome,[7],inactive
same,outcome,[8],inactive
same,outcome,[9],inactive
same,outcome,[10],inactive
same,outcome,[11],inactive
same,outcome,[12],inactive
same,outcome,[13],inactive
same,outcome,[14],inactive
same,outcome,[15],inactive
same,outcome,[16],inactive
same,outcome,[17],inactive
same,outcome,[18],inactive
same,outcome,[19],inactive
same,outcome,[20],inactive
Cc1cccc(Nc2cc(Cl)nc(SCC(=O)O)n2)c1C,outcome,[1],inactive
same,outcome,[2],inactive
same,outcome,[3],inactive
same,outcome,[4],inactive
same,outcome,[5],inactive
same,outcome,[6],inactive
same,outcome,[7],inactive
same,outcome,[8],inactive
same,outcome,[9],inactive
same,outcome,[10],inactive
same,outcome,[11],inactive
same,outcome,[12],inactive
same,outcome,[13],inactive
same,outcome,[14],inactive
same,outcome,[15],inactive
same,outcome,[16],inactive
same,outcome,[17],inactive
same,outcome,[18],inactive
same,outcome,[19],inactive
same,outcome,[20],inactive
O=C(O)Cc1ccccc1Nc1c(Cl)cccc1Cl,outcome,[1],inactive
same,outcome,[2],inactive
same,outcome,[3],inactive
same,outcome,[4],inactive
same,outcome,[5],inactive
same,outcome,[6],inactive
same,outcome,[7],inactive
same,outcome,[8],inactive
same,outcome,[9],inactive
same,outcome,[10],inactive
same,outcome,[11],inactive
same,AC50,[12],8.68 µM (active)
same,outcome,[13],inactive
same,outcome,[14],inactive
same,outcome,[15],inactive
same,outcome,[16],inactive
same,outcome,[17],inactive
same,outcome,[18],inactive
same,outcome,[19],inactive
same,outcome,[20],inactive
CCOc1ccc2c(c1)C(C)=CC(C)(C)N2,outcome,[1],inactive
same,AC50,[2],16.4 µM (active)
same,outcome,[3],inactive
same,AC50,[4],3.97 µM (active)
same,outcome,[5],inactive
same,outcome,[6],inactive
same,outcome,[7],inactive
same,outcome,[8],inactive
same,outcome,[9],inactive
same,outcome,[10],inactive
same,outcome,[11],inactive
same,outcome,[12],inactive
same,outcome,[13],inactive
same,outcome,[14],inactive
same,outcome,[15],inactive
same,outcome,[16],inactive
same,outcome,[17],inactive
same,outcome,[18],inactive
same,outcome,[19],inactive
same,outcome,[20],inactive
CCc1c(C(=O)NN2CCCCC2)nn(-c2ccc(Cl)cc2Cl)c1-c1ccc(Br)cc1,AC50,[1],3.54 µM (active)
same,AC50,[2],4.28 µM (active)
same,AC50,[3],3.03 µM (active)
same,AC50,[4],3.82 µM (active)
same,AC50,[5],2.3 µM (active)
same,outcome,[6],inactive
same,AC50,[7],13.1 µM (active)
same,AC50,[8],7.2 µM (active)
same,AC50,[9],9.35 µM (active)
same,AC50,[10],5.8 µM (active)
same,AC50,[11],6.72 µM (active)
same,AC50,[12],13 µM (active)
same,AC50,[13],4.31 µM (active)
same,AC50,[14],7.27 µM (active)
same,AC50,[15],12.3 µM (active)
same,AC50,[16],7.44 µM (active)
same,AC50,[17],5.2 µM (active)
same,AC50,[18],9.94 µM (active)
same,AC50,[19],10.4 µM (active)
same,AC50,[20],8.8 µM (active)
CC(C)c1ccc(C(=O)N=C(N)N)cc1S(C)(=O)=O,outcome,[1],inactive
same,outcome,[2],inactive
same,outcome,[3],inactive
same,outcome,[4],inactive
same,outcome,[5],inactive
same,outcome,[6],inactive
same,outcome,[7],inactive
same,outcome,[8],inactive
same,outcome,[9],inactive
same,outcome,[10],inactive
same,outcome,[11],inactive
same,outcome,[12],inactive
same,outcome,[13],inactive
same,outcome,[14],inactive
same,outcome,[15],inactive
same,outcome,[16],inactive
same,outcome,[17],inactive
same,outcome,[18],inactive
same,outcome,[19],inactive
same,outcome,[20],inactive
